Shown are actives, neighbours in structure and some others; about 12% of the full set was active somewhere.
G9a block – inhibitors of human histone lysine methyltransferase G9a; Q96KQ7; G9a H3K9 monomethylation, AlphaScreen, 2 h; Potency, µM (series often up to 102 µM), for inactives: at the top dose activity, negative = inhibition, most hits filed as inhibitors; 350,000 compounds, 8.8% hits; AID 504332; further: potency means the concentration at half of the fitted maximal effect; on the % scale 0 is the no-effect control and ±100 the full control effect; nearly all actives have a fitted effect of over 75% in size
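AlphaScreen read-out: biotin-H3K9 peptide (500 nM) methylation by 20 nM enzyme with 20 uM SAM, 2 h at room temperature after 15 min compound preincubation; anti-monomethyl H3K9 antibody plus donor/acceptor beads, 10 min dark.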
HP1b chromo inh – HP1-beta chromodomain-methylated histone interaction inhibition; AlphaScreen HP1-beta / biotin-H3K9me3 peptide binding; Potency, µM (highest dose often 114 µM), for inactives: at the highest dose activity change, negative = inhibition, actives largely listed as inhibitors; 390,000 compounds, 0.56% hits; AID 540317; further: potency means the concentration at half of the fitted maximal effect; nearly all actives have a fitted effect of over 70% in size
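AlphaScreen: HP1-beta (50 nM) preformed 30 min with biotin-H3(1-18)K9me3 peptide (50 nM) in PBS pH 7.4, 0.01% Tween-20. Compound added for 30 min at RT, then streptavidin donor/nickel chelate acceptor beads (10 ug/mL) for 30 min.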
PLK1 PBD block – PLK1 (human) polo-box domain binding inhibition; Potency, µM, inactives show max response, negative = inhibition, actives largely listed as inhibitors; P53350; Plk1 PBD binding of FITC phosphopeptide, fluorescence polarization; 360,000 compounds, 2.8% hits; further: potency means the concentration at half of the fitted maximal effect; series mostly up to about 57 µM; on the % scale 0 is the no-effect control and ±100 the full control effect; nearly all actives have a fitted effect of over 65% in size
PI5P4K alpha inh – blocks human PI5P4K alpha kinase activity. P48426. PI5P4Kalpha enzyme, ADP-Glo luminescence, 60 min; hits give low values. max response, %. 330,000 compounds, 1.2% hits. AID 652105; active means max response of -50% or lower; inconclusive means between -30% and -50%; inactive means -30% or higher; further: value at the top dose of about 77 µM; on the % scale 0 is the no-effect control and ±100 the full control effect
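ADP-Glo luminescence end-point read after a 60 min room-temperature kinase reaction of PI5P4Kalpha plus substrate, initiated with ATP at 5 microM final. Buffer: 0.038 M HEPES pH 7.4, EGTA, 0.1% CHAPS, 5% DMSO.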
JMJD2A Tudor inh – inhibitors of human JMJD2A Tudor domain; O75164; 390,000 compounds, 4.4% hits; Potency, µM (top dose mostly 114 µM), without a hit: at the top dose activity change, negative = inhibition, most hits filed as inhibitors; AID 504339; AlphaScreen JMJD2A-Tudor / H3K4me3 peptide binding; further: potency means the concentration at half of the fitted maximal effect; on the % scale 0 is the no-effect control and ±100 the full control effect; nearly all actives have a fitted effect of over 50% in size
BAZ2B block – inhibitors of human BAZ2B bromodomain | Q9UIF8 | AlphaScreen BAZ2B-H3K14Ac peptide displacement | Potency, µM (highest dose often 114 µM), for inactives: at the top dose activity change, negative = inhibition, usual class: inhibitors | 360,000 compounds, 4.4% hits; further: potency means the concentration at half of the fitted maximal effect; on the % scale 0 is the no-effect control and ±100 the full control effect; nearly all actives have a fitted effect of over 60% in size
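AlphaScreen luminescence quantifies BAZ2B engagement of H3K14Ac peptide; the protein and biotinylated peptide are both at 50 nM final, buffer PBS pH 7.4 with 0.01% Tween-20, all steps at room temperature.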
Starred values were filed as active, the others as inactive; ? = inconclusive; . = no result shown; [ ] = another dose, or the depositor's remark. Unless noted, the call rests on the fitted dose curve; in most records, active means well fitted curve in the direction sought with a large enough effect; inconclusive means small, poorly fitted or top-dose-only effect, or another doubt; inactive means no such curve, though single readings can be large; an effect the other way counts as inactive or inconclusive.

SMILES	G9a block	HP1b chromo inh	PLK1 PBD block	PI5P4K alpha inh	JMJD2A Tudor inh	BAZ2B block
COc1cccc(C(Nc2ccccc2)c2ccc3ccc(C)nc3c2O)c1 (configuration not stated)	.	.	-22%	-3	.	.
O=C(Cc1ccccc1)Nc1ccc(N2CCOCC2)cc1	-2%	87%	-6%	0	-9%	-11%
Cc1ccc(NC2=NCC(=O)N2C2CCCC2)cc1C	-44%	43%	-19%	1	-9%	-22%
CCn1c(/C=C/c2c[nH]c3ccccc23)nc2ccccc2c1=O	2%	-3%	21µM*	1	56µM*	-5%
Cc1ccc(S(=O)(=O)c2nc(-c3ccc(F)cc3)oc2SCC(=O)NCC2CCCO2)cc1 (configuration not stated)	?	23%	-1%	.	-10%	5%
Cc1ccc(-n2nc(C)c(C(=O)O)n2)c(C)c1	79µM*	8%	-18%	-3	-10%	-4%
CCOc1ccc(NC(=S)NNc2ccnc3cc(Cl)ccc23)cc1	7.1µM*	11µM*	?	3	22µM*	?
COc1ccc(CCNc2ncnc3c2c(-c2ccccc2)cn3-c2ccc(Cl)cc2)cc1OC	?	?	.	.	?	-36%
O=C(O)c1ccccc1-c1c2cc(I)c(=O)c(I)c-2oc2c(I)c(O)c(I)cc12	.	?	23%	-99*	18µM*	.
CN(C)c1ccc(S(=O)(=O)NCC(=O)NCCOc2ccccc2F)cc1[N+](=O)[O-]	50µM*	-13%	?	-12	-31%	-33%
CSc1nsc(SCC(=O)Nc2ccccc2C(N)=O)n1	79µM*	13%	-16%	-13	-6%	-3%
COc1ccc(OC)c(NC(=O)CSc2nc(-c3ccccc3C)nc3cc(=O)[nH]n23)c1	-8%[59 µM]	-4%	.	.	-18%	-22%
CCCC1CCc2c(sc(N)c2C(N)=O)C1 (configuration not stated)	32µM*	?	27µM*	?	?	?
CCOC(=O)c1cc(-c2ccccc2)sc1NC(=O)CN1C(=O)NC(CC)(c2ccccc2)C1=O (configuration not stated)	?	23%	1%	-25	-9%	1%
COc1ccc(CNC(=O)c2cccc(S(=O)(=O)N3CCCCC3)c2)cc1OC	8%[59 µM]	39%	-2%	0	-18%	-1%
CCC(=O)/C=C1\Sc2ccc(OC)cc2N1CCO	-22%[59 µM]	52%	-9%	-1	-13%	8%
CCC(C)NC(=S)N1CCN(Cc2ccc3c(c2)OCO3)CC1 (configuration not stated)	25µM*	-11%	?	-5	-7%[11.4 µM]	50µM*
Cc1nc(-c2cccc(F)c2)sc1CCNC(=O)c1c(F)cccc1Cl	10%[59 µM]	17%[57 µM]	.	.	-17%	4%
COc1ccc2cc(CNc3ccc(C)cc3)c(=O)n(CC(=O)Nc3cccc(Cl)c3C)c2c1	?	50%	.	.	5%	-2%
CCOC(=O)c1c(CN2CCN(CCO)CC2)n(-c2ccccc2)c2cc(Br)c(O)cc12	?	9%	-1%	-1	-30%	-26%
COc1ccc(CCNC(=O)c2nn(C)c3c2CS(=O)(=O)c2ccccc2-3)c(OC)c1	-1%	54%	-7%	1	-23%	50µM*
O=C(NC(=S)Nn1cnnc1)c1ccc(F)cc1Cl	14µM*	?	?	-54*	-23%	?
CN(C)c1ccc(-c2cccc(C3CC=CC4C3C(=O)N(Cc3ccccc3)C4c3ccc(C(F)(F)F)cc3)c2)cc1 (configuration not stated)	?	-9%	-14%	-7	?	-38%
CCC(C)NC(=O)c1cccc(C)c1 (configuration not stated)	10%	1%	-3%	9	-14%	0%
COc1cccc(Cn2c(=O)c(-c3cccs3)nc3cnc(N4CCNCC4)nc32)c1	12%[0.501 µM]	.	.	.	.	.
SMILES	G9a block	HP1b chromo inh	PLK1 PBD block	PI5P4K alpha inh	JMJD2A Tudor inh	BAZ2B block
Cc1nc2ccc(NC(=O)C3(C)CCCN(C(C)C)C3)cc2o1 (configuration not stated)	.	.	-13%	-1	.	.
O=C(c1ccccc1)c1coc2c1C(=O)c1ccccc1C2=O	45µM*	?	-7%	5	-19%	32µM*
CCOc1ccccc1NC(=O)N1CCN(Cc2nc3ccc(C)cc3o2)CC1	-5%[12.7 µM]	19%	.	.	11%	-19%
NC(=O)c1ccccc1NC(=O)CCCN1C(=O)CCC1=O	45µM*	19%	-9%	7	11%	8%
O=C(Nc1cc(-c2ccc(F)c(F)c2)no1)c1ccccc1F	-1%[59 µM]	21%	.	.	-24%	-11%
C/C(=N/NS(=O)(=O)c1ccccc1)c1c[nH]c2ccccc12	22µM*	43%	-13%	-12	-17%	-26%
Cc1cc(Br)c(S(=O)(=O)NCc2ccncc2)cc1C	?	20%	-10%	4	-3%	-2%
COc1cccc(NC(=O)/C(C#N)=C/c2c(C)n(Cc3ccccc3)c3ccccc23)c1	0%[59 µM]	20%	.	.	-25%	-15%
Cn1cnnc1SCC(=O)NN1C(=O)NC(C)(c2ccccc2)C1=O (configuration not stated)	22µM*	26%	5%	-1	-11%	-30%
CC1CC2=C(NC(=S)NC2c2ccc(F)cc2)/C(=C/c2ccc(F)cc2)C1 (configuration not stated)	25µM*	-12%	?	.	-33%	?
O=C(NCc1ccco1)C(=O)c1c[nH]c2ccccc12	28%[12.7 µM]	35%	-6%	1	-25%	?
CCOC(=O)c1cccc(NC(=O)c2ccc3nc(Cc4ccccc4)oc3c2)c1	14%[59 µM]	21%[57 µM]	.	.	-16%	-11%
Cc1ccc(N2C(=O)c3n[nH]c(C)c3C2c2cccnc2)cc1 (configuration not stated)	50µM*	33%	-2%	.	-6%	-8%
CCn1c(/C=C2\C(=O)N(C(C)C)c3ccccc32)nc2ccccc2c1=O	3%[12.7 µM]	-23%	0%	4	-7%[11.4 µM]	40µM*
COc1cccc(NC(=O)CSc2ccc3nnc(-c4ccncc4)n3n2)c1	50µM*	49%	-4%	-5	-11%	-31%
COc1cc2c(cc1NC(=O)c1cncc(Br)c1)oc1ccccc12	-2%[12.7 µM]	-3%	27µM*	9	-15%[11.4 µM]	6%
CCN1/C(=C2\SC(=S)N(Cc3ccccc3)C2=O)Sc2ccccc21	18%[59 µM]	57%	-2%	4	2%	2%
O=C(Oc1ccccc1C(=S)N1CCOCC1)c1ccccc1	45µM*	13%	?	-18	-5%	-2%

High-throughput results: PubChem BioAssay, National Center for Advancing Translational Sciences (NCATS)
